The values below come from the supplement of paper PMC6992640.

The test system of this assay is UCD52 (cells of a triple-negative basal-like breast cancer xenograft). Kind of assay: cell viability of combination (% of vehicle); higher = less cytotoxic. The settings on record: 1 µM; 72 h; partner dose: 10 nM. Here is the method: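 PDX cells were treated for 72 h with each drug at 1 µM plus afatinib (10 nM; 1 µM for WHIM30). Luciferase viability is expressed as percent of vehicle.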
As to `Cl.O.O=C1Cc2cc(CCN3CCN(c4nsc5ccccc45)CC3)c(Cl)cc2N1` [Ziprasidone hydrochloride monohydrate] + CN(C)C/C=C/C(=O)Nc1cc2c(Nc3ccc(F)c(Cl)c3)ncnc2cc1O[C@H]1CCOC1 [Afatinib], the “cell viability of combination” value was 70.3.
With `Cc1ccc(NC(=O)c2ccc(CN3CCN(C)CC3)cc2)cc1Nc1nc(-c2cccnc2)cs1` [Masitinib (AB1010)] + CN(C)C/C=C/C(=O)Nc1cc2c(Nc3ccc(F)c(Cl)c3)ncnc2cc1O[C@H]1CCOC1 [Afatinib] the figure was 64.5; with `CCN(CC)CCCC(C)Nc1ccnc2cc(Cl)ccc12.O=P(O)(O)O.O=P(O)(O)O` (stereo not given) [Chloroquine diphosphate] + CN(C)C/C=C/C(=O)Nc1cc2c(Nc3ccc(F)c(Cl)c3)ncnc2cc1O[C@H]1CCOC1 [Afatinib], 48.5; with `CC(C)c1nc(N(C)S(C)(=O)=O)nc(-c2ccc(F)cc2)c1C=CC(O)CC(O)CC(=O)[O-].CC(C)c1nc(N(C)S(C)(=O)=O)nc(-c2ccc(F)cc2)c1C=CC(O)CC(O)CC(=O)[O-].[Ca+2]` (stereo not given) [Rosuvastatin Calcium] + CN(C)C/C=C/C(=O)Nc1cc2c(Nc3ccc(F)c(Cl)c3)ncnc2cc1O[C@H]1CCOC1 [Afatinib], 55.2.
Take `CC[C@H](C)[C@H]1O[C@]2(CC[C@@H]1C)C[C@@H]1C[C@@H](C/C=C(\C)[C@@H](O[C@H]3C[C@H](OC)[C@@H](O[C@H]4C[C@H](OC)[C@@H](O)[C@H](C)O4)[C@H](C)O3)[C@@H](C)/C=C/C=C3\CO[C@@H]4[C@H](O)C(C)=C[C@@H](C(=O)O1)[C@]34O)O2` [Ivermectin] + CN(C)C/C=C/C(=O)Nc1cc2c(Nc3ccc(F)c(Cl)c3)ncnc2cc1O[C@H]1CCOC1 [Afatinib]: the “cell viability of combination” value worked out at 45.8.
In the case of `Cl.Nc1ccn(C2OC(CO)C(O)C2O)c(=O)n1` (stereo not given) [Cytarabine hydrochloride] + CN(C)C/C=C/C(=O)Nc1cc2c(Nc3ccc(F)c(Cl)c3)ncnc2cc1O[C@H]1CCOC1 [Afatinib], the “cell viability of combination” value was 72.2.
Take `COC(=O)C1=C(C)NC(C)=C(C(=O)OCCN(C)Cc2ccccc2)C1c1cccc([N+](=O)[O-])c1.Cl` (stereo not given) [Nicardipine HCl] + CN(C)C/C=C/C(=O)Nc1cc2c(Nc3ccc(F)c(Cl)c3)ncnc2cc1O[C@H]1CCOC1 [Afatinib]: the “cell viability of combination” value is 69.6.
For `Nc1ncn(C2OC(CO)C(O)C2O)c(=O)n1` (stereo not given) [5-Azacytidine] + CN(C)C/C=C/C(=O)Nc1cc2c(Nc3ccc(F)c(Cl)c3)ncnc2cc1O[C@H]1CCOC1 [Afatinib], the “cell viability of combination” value came to 58.5.
The same measure for `Cc1ccc(-n2[nH]c(C)c(NN=C3C=CC=C(c4cccc(C(=O)O)c4)C3=O)c2=O)cc1C` [Eltrombopag] + CN(C)C/C=C/C(=O)Nc1cc2c(Nc3ccc(F)c(Cl)c3)ncnc2cc1O[C@H]1CCOC1 [Afatinib]: 77.1.
The same measure for `CC(O)C(=O)O.CC(O)C(=O)O.CN1CCN(c2ccc3c(c2)NC(=C2C(=O)N=c4cccc(F)c4=C2N)N3)CC1` [Dovitinib Dilactic acid] + CN(C)C/C=C/C(=O)Nc1cc2c(Nc3ccc(F)c(Cl)c3)ncnc2cc1O[C@H]1CCOC1 [Afatinib]: 56.7; for `CN(C)c1ccc(C(=C2C=CC(=[N+](C)C)C=C2)c2ccc(N(C)C)cc2)cc1.[Cl-]` [Crystal Violet] + CN(C)C/C=C/C(=O)Nc1cc2c(Nc3ccc(F)c(Cl)c3)ncnc2cc1O[C@H]1CCOC1 [Afatinib]: 41.
In the case of `COCCOC(=O)C1=C(C)NC(C)=C(C(=O)OCC=Cc2ccccc2)C1c1cccc([N+](=O)[O-])c1` (stereo not given) [Cilnidipine] + CN(C)C/C=C/C(=O)Nc1cc2c(Nc3ccc(F)c(Cl)c3)ncnc2cc1O[C@H]1CCOC1 [Afatinib], the “cell viability of combination” value came to 70.6.
Take `CC(=O)C1(O)Cc2c(O)c3c(c(O)c2C(OC2CC(N)C(O)C(C)O2)C1)C(=O)c1ccccc1C3=O.Cl` (stereo not given) [Idarubicin HCl] + CN(C)C/C=C/C(=O)Nc1cc2c(Nc3ccc(F)c(Cl)c3)ncnc2cc1O[C@H]1CCOC1 [Afatinib]: the “cell viability of combination” value stood at 24.3.
With `CO[C@H]1C[C@@H]2CC[C@@H](C)[C@@](O)(O2)C(=O)C(=O)N2CCCC[C@H]2C(=O)O[C@H]([C@H](C)C[C@@H]2CC[C@@H](O)[C@H](OC)C2)CC(=O)[C@H](C)/C=C(\C)[C@@H](O)[C@@H](OC)C(=O)[C@H](C)C[C@H](C)/C=C/C=C/C=C/1C` [Rapamycin (Sirolimus)] + CN(C)C/C=C/C(=O)Nc1cc2c(Nc3ccc(F)c(Cl)c3)ncnc2cc1O[C@H]1CCOC1 [Afatinib], the “cell viability of combination” value came out at 42.5.
Take `Cc1nc(NC(=O)N2CCCC2C(N)=O)sc1-c1ccnc(C(C)(C)C(F)(F)F)c1` (stereo not given) + CN(C)C/C=C/C(=O)Nc1cc2c(Nc3ccc(F)c(Cl)c3)ncnc2cc1O[C@H]1CCOC1 [Afatinib]: the “cell viability of combination” value came to 43.4.
Take `COc1ccc2c(O[C@H]3CC4C(=O)N(C)CCCC/C=C\[C@H]5C[C@@]5(C(=O)NS(=O)(=O)C5CC5)NC(=O)[C@@H]4C3)cc(-c3nc(C(C)C)cs3)nc2c1C` (stereo not given in full) [Simeprevir] + CN(C)C/C=C/C(=O)Nc1cc2c(Nc3ccc(F)c(Cl)c3)ncnc2cc1O[C@H]1CCOC1 [Afatinib]: the “cell viability of combination” value came to 64.5.
With `COc1cccc2c1C(=O)c1c(O)c3c(c(O)c1C2=O)CC(O)(C(=O)CO)CC3OC1CC(N)C(O)C(C)O1.Cl` (stereo not given) [Doxorubicin (Adriamycin) HCl] + CN(C)C/C=C/C(=O)Nc1cc2c(Nc3ccc(F)c(Cl)c3)ncnc2cc1O[C@H]1CCOC1 [Afatinib], the “cell viability of combination” value came out at 40.9.
For `Clc1ccc(CSC(Cn2ccnc2)c2ccc(Cl)cc2Cl)cc1.O=[N+]([O-])O` (stereo not given) [Sulconazole Nitrate] + CN(C)C/C=C/C(=O)Nc1cc2c(Nc3ccc(F)c(Cl)c3)ncnc2cc1O[C@H]1CCOC1 [Afatinib], the “cell viability of combination” value was determined as 74.1.
With `CO[C@H]1C[C@@H]2CC[C@@H](C)[C@@](O)(O2)C(=O)C(=O)N2CCCC[C@H]2C(=O)O[C@H]([C@H](C)C[C@@H]2CC[C@@H](OC(=O)C(C)(CO)CO)[C@H](OC)C2)CC(=O)[C@H](C)/C=C(\C)[C@@H](O)[C@@H](OC)C(=O)[C@H](C)C[C@H](C)/C=C/C=C/C=C/1C` [Temsirolimus] + CN(C)C/C=C/C(=O)Nc1cc2c(Nc3ccc(F)c(Cl)c3)ncnc2cc1O[C@H]1CCOC1 [Afatinib] the figure was 40.4; with `CO[C@@]12[C@H](COC(N)=O)C3=C(C(=O)C(C)=C(N)C3=O)N1C[C@@H]1N[C@@H]12` [Mitomycin C] + CN(C)C/C=C/C(=O)Nc1cc2c(Nc3ccc(F)c(Cl)c3)ncnc2cc1O[C@H]1CCOC1 [Afatinib], 58.4; with `CC(CCC(=O)O)C1CCC2C3CCC4CC(O)CCC4(C)C3CCC12C` (stereo not given) [Lithocholic Acid] + CN(C)C/C=C/C(=O)Nc1cc2c(Nc3ccc(F)c(Cl)c3)ncnc2cc1O[C@H]1CCOC1 [Afatinib], 52.6.
Turning to `Cc1c(Cl)cccc1Nc1ccccc1C(=O)O` [Tolfenamic Acid] + CN(C)C/C=C/C(=O)Nc1cc2c(Nc3ccc(F)c(Cl)c3)ncnc2cc1O[C@H]1CCOC1 [Afatinib], the “cell viability of combination” value came to 78.5.
As for `O=C(O)c1cc(O)c(O)c(O)c1` [Gallic acid] + CN(C)C/C=C/C(=O)Nc1cc2c(Nc3ccc(F)c(Cl)c3)ncnc2cc1O[C@H]1CCOC1 [Afatinib], the “cell viability of combination” value was determined as 73.6.
Take `C=C1C(=CC=C2CCCC3(C)C2CCC3C(C)C=CC(C)C(C)C)CC(O)CC1O` (stereo not given) [Doxercalciferol] + CN(C)C/C=C/C(=O)Nc1cc2c(Nc3ccc(F)c(Cl)c3)ncnc2cc1O[C@H]1CCOC1 [Afatinib]: the “cell viability of combination” value stood at 47.6.
With `COc1cc2c(Oc3ccc(NC(=O)C4(C(=O)Nc5ccc(F)cc5)CC4)cc3F)ccnc2cc1OCCCN1CCOCC1` + CN(C)C/C=C/C(=O)Nc1cc2c(Nc3ccc(F)c(Cl)c3)ncnc2cc1O[C@H]1CCOC1 [Afatinib] the figure was 28.5; with `C=C1C(=CC=C2CCCC3(C)C2CCC3C(C)CCCC(C)C)CC(O)CC1O` (stereo not given) [Alfacalcidol] + CN(C)C/C=C/C(=O)Nc1cc2c(Nc3ccc(F)c(Cl)c3)ncnc2cc1O[C@H]1CCOC1 [Afatinib], 50.
With `CCc1oc2ccccc2c1C(=O)c1cc(Br)c(O)c(Br)c1` [Benzbromarone] + CN(C)C/C=C/C(=O)Nc1cc2c(Nc3ccc(F)c(Cl)c3)ncnc2cc1O[C@H]1CCOC1 [Afatinib] the figure was 77.2.
The same measure for `Cl.Cl.O=C1c2c(O)ccc(O)c2C(=O)c2c(NCCNCCO)ccc(NCCNCCO)c21` [Mitoxantrone HCl] + CN(C)C/C=C/C(=O)Nc1cc2c(Nc3ccc(F)c(Cl)c3)ncnc2cc1O[C@H]1CCOC1 [Afatinib]: 32.2; for `COc1cc(Nc2ncc(F)c(Nc3ccc4c(n3)N(COP(=O)(O)O)C(=O)C(C)(C)O4)n2)cc(OC)c1OC` [Fostamatinib (R788)] + CN(C)C/C=C/C(=O)Nc1cc2c(Nc3ccc(F)c(Cl)c3)ncnc2cc1O[C@H]1CCOC1 [Afatinib]: 74.9.
On to `Nc1ccn(C2OC(CO)C(O)C2O)c(=O)n1` (stereo not given) [Cytarabine] + CN(C)C/C=C/C(=O)Nc1cc2c(Nc3ccc(F)c(Cl)c3)ncnc2cc1O[C@H]1CCOC1 [Afatinib], for which the “cell viability of combination” value was found to be 65.7.
In the case of `O=C(c1ccc(F)c(F)c1Nc1ccc(I)cc1F)N1CC(O)(C2CCCCN2)C1` (stereo not given) [Cobimetinib] + CN(C)C/C=C/C(=O)Nc1cc2c(Nc3ccc(F)c(Cl)c3)ncnc2cc1O[C@H]1CCOC1 [Afatinib], the “cell viability of combination” value was 36.5.
As for `CCOc1cc2ncc(C#N)c(Nc3ccc(F)c(Cl)c3)c2cc1NC(=O)C=CCN(C)C` [Pelitinib (EKB-569)] + CN(C)C/C=C/C(=O)Nc1cc2c(Nc3ccc(F)c(Cl)c3)ncnc2cc1O[C@H]1CCOC1 [Afatinib], the “cell viability of combination” value came to 28.6.
With `CS(=O)(=O)O.Cc1c(O)cccc1C(=O)NC(CSc1ccccc1)C(O)CN1CC2CCCCC2CC1C(=O)NC(C)(C)C` (stereo not given) [Nelfinavir Mesylate] + CN(C)C/C=C/C(=O)Nc1cc2c(Nc3ccc(F)c(Cl)c3)ncnc2cc1O[C@H]1CCOC1 [Afatinib], the “cell viability of combination” value worked out at 47.9.
With `CC(NCCCc1cccc(C(F)(F)F)c1)c1cccc2ccccc12.Cl` (stereo not given) [Cinacalcet HCl] + CN(C)C/C=C/C(=O)Nc1cc2c(Nc3ccc(F)c(Cl)c3)ncnc2cc1O[C@H]1CCOC1 [Afatinib] the figure was 67.7.
Consider `Cc1ccc(C(=O)N(CCCN)C(c2nc3cc(Cl)ccc3c(=O)n2Cc2ccccc2)C(C)C)cc1` (stereo not given) + CN(C)C/C=C/C(=O)Nc1cc2c(Nc3ccc(F)c(Cl)c3)ncnc2cc1O[C@H]1CCOC1 [Afatinib], for which the “cell viability of combination” value was 36.
In the case of `CCC(=C(c1ccccc1)c1ccc(OCCN(C)C)cc1)c1ccccc1.O=C(O)CC(O)(CC(=O)O)C(=O)O` [Tamoxifen Citrate] + CN(C)C/C=C/C(=O)Nc1cc2c(Nc3ccc(F)c(Cl)c3)ncnc2cc1O[C@H]1CCOC1 [Afatinib], the “cell viability of combination” value stood at 69.5.
For the compound `COc1cc(C(=O)O)ccc1NC(=O)C1NC(CC(C)(C)C)C(C#N)(c2ccc(Cl)cc2F)C1c1cccc(Cl)c1F` (stereo not given) + CN(C)C/C=C/C(=O)Nc1cc2c(Nc3ccc(F)c(Cl)c3)ncnc2cc1O[C@H]1CCOC1 [Afatinib], the “cell viability of combination” value turned out to be 60.4.
With `CCCCc1oc2ccccc2c1C(=O)c1cc(I)c(OCCN(CC)CC)c(I)c1.Cl` [Amiodarone HCl] + CN(C)C/C=C/C(=O)Nc1cc2c(Nc3ccc(F)c(Cl)c3)ncnc2cc1O[C@H]1CCOC1 [Afatinib] the figure was 66.3.
On to `Cc1cc(Nc2ncc(Cl)c(Nc3ccccc3S(=O)(=O)C(C)C)n2)c(OC(C)C)cc1C1CCNCC1` + CN(C)C/C=C/C(=O)Nc1cc2c(Nc3ccc(F)c(Cl)c3)ncnc2cc1O[C@H]1CCOC1 [Afatinib], for which the “cell viability of combination” value amounted to 28.7.
The same measure for `Nc1c(CC(=O)[O-])cccc1C(=O)c1ccccc1.O.[Na+]` [Amfenac Sodium Monohydrate] + CN(C)C/C=C/C(=O)Nc1cc2c(Nc3ccc(F)c(Cl)c3)ncnc2cc1O[C@H]1CCOC1 [Afatinib]: 76.3.
